# HTT ATP protect = qHTS Multiplex Assay to Identify Dual Action Probes in a Cell Model of Huntington: Cytoprotection (ATP) | PC12 HTT-Q103 induced, cytoprotection, ATP luminescence, 40 h | hit rate 0.14% among 230,000 | Potency, µM (doses to about 56.4 µM), for inactives: cytoprotection (ATP increase), usual class: activators; active = well fitted curve in the direction sought with a large enough effect; inconclusive = small, poorly fitted or top-dose-only effect, or another doubt; inactive = no such curve, though single readings can be large; an effect the other way counts as inactive or inconclusive; also: potency is read from the fitted curve at half-maximal effect; % of control where 0% means no effect; nearly all actives have a fitted effect of over 45% in size
#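 Rat PC12, Q103 Htt exon1-GFP fusion, ecdysone promoter; tebufenozide inducer 100 nM final; compound titration; qHTS, 1500 cells/well; ATPlite luminescent read.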
# HttQ103 aggreg = qHTS Multiplex Assay to Identify Dual Action Probes in a Cell Model of Huntington: Aggregate Formation (GFP); PC12 HttQ103-GFP aggregates, Acumen cytometry, 40 h; Potency, µM (titrated, usually from 46.1 µM), without a hit: top-dose activity change, negative = inhibition, actives largely listed as inhibitors; hit rate 1.1% among 220,000; active = well fitted curve in the direction sought with a large enough effect; inconclusive = small, poorly fitted or top-dose-only effect, or another doubt; inactive = no such curve, though single readings can be large; an effect the other way counts as inactive or inconclusive; also: potency is read from the fitted curve at half-maximal effect; % is scaled to controls: 0 for no effect and ±100 for the full control effect; nearly all actives have a fitted effect of over 60% in size
#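 Aggregate formation scored by laser-scanning cytometer (488 excitation, 500–530 emission) in lysed PC12 cells expressing Q103-GFP after 100 nM tebufenozide induction; library tested in dose series, with ATPLite reagent added in the multiplex.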
# ALDH1A1 inh = qHTS Assay for Inhibitors of Aldehyde Dehydrogenase 1 (ALDH1A1). Potency, µM (series often up to 75.3 µM), for inactives: at the highest dose activity, negative = inhibition, usual class: inhibitors. Purified ALDH1A1, NADH fluorescence, propionaldehyde substrate. Aldehyde dehydrogenase 1A1 (Homo sapiens), P00352. hit rate 7.3% among 220,000;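 also: potency is read from the fitted curve at half-maximal effect; plate controls were no enzyme wells and a reference inhibitor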
# RGS12 GoLoco inh = qHTS Assay for Inhibitors of RGS12 GoLoco Motif Activity (Red Fluorophore); Guanine nucleotide-binding protein G(i) subunit alpha-1 (Homo sapiens), P63096; Gai1:RGS12 GoLoco peptide FP, rhodamine, 10 min; hit rate 0.44% among 230,000; Potency, µM (titrated, usually from 61.6 µM), for the others: at the top dose activity, negative = inhibition, hits mostly inhibitors; AID 880, 2007; active = well fitted inhibition curve with a large enough effect, not every such curve was filed as active; inactive = no such curve, though single readings can be large or run the other way; also: potency is read from the fitted curve at half-maximal effect; % is scaled to controls: 0 for no effect and ±100 for the full control effect; nearly all actives have a fitted effect of over 30% in size
# Target sequence (P63096 whole entry, looked up): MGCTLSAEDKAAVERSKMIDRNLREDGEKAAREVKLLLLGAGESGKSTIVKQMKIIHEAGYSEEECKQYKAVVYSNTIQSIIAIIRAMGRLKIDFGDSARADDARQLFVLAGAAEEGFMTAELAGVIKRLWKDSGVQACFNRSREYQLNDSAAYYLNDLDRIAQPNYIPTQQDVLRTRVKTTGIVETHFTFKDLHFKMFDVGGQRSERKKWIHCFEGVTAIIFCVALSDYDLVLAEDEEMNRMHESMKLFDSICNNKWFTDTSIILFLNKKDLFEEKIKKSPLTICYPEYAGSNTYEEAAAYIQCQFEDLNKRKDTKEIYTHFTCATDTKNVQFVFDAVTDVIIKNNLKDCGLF
# HPGD block = qHTS Assay for Inhibitors of HPGD (15-Hydroxyprostaglandin Dehydrogenase). 15-hydroxyprostaglandin dehydrogenase [NAD(+)] (Homo sapiens), P15428. purified HPGD, NADH fluorescence kinetic, PGE2 substrate. Potency, µM, inactives show at the top dose activity change, negative = inhibition, usual class: inhibitors. hit rate 4.3% among 150,000; also: potency is read from the fitted curve at half-maximal effect; % is scaled to controls: 0 for no effect and ±100 for the full control effect
# Target sequence (P15428 whole entry, looked up): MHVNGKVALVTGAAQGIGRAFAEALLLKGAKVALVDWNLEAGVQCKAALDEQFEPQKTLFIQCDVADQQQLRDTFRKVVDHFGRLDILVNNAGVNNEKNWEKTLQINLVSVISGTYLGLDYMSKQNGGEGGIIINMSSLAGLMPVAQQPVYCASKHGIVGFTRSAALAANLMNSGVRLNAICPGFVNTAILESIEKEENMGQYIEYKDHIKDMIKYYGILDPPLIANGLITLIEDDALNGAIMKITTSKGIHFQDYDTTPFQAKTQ
#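 NADH formation kinetics: reaction with 30 uM PGE2 and 1 mM NAD+ (final), 20 nM enzyme, Tris-HCl pH 8 with Tween 20, after 15 min compound preincubation at room temperature. Fluorescence change, last versus first of five reads.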
# PNC assembly inh = High Content Assay for Compounds that inhibit the Assembly of the Perinucleolar Compartment | activity change (PNC), negative = inhibition, % at 10 µM | hit rate 3.1% among 140,000 | PC3M PTB-GFP, PNC prevalence imaging, 16 h; hits give low values;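 active = readout at or below -70, meaning at least 70% loss of cells showing the perinucleolar compartment, a nuclear body marking cancer cells; inconclusive = readout between -30 and a set limit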;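 also: plate controls were DMSO wells for no effect and camptothecin positive control wells for full effect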
#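 PC3M cells stably expressing PTB-GFP, 750–1000 cells/well, treated 16 h at 37 °C with compound (23 nl of library stock), in duplicate. After paraformaldehyde fixation and Hoechst stain, imaged at 20x; PNC prevalence scored by image analysis.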
# Starred values were filed as active, the others as inactive; ? = inconclusive; . = no result shown; [ ] = dose if it differs, or a comment. Sampled rows, rich in hits. Any-hit rate of the full collection: about 11%. Unless noted, calls follow the shape of the dose curve; as a rule, active = well fitted inhibition curve with a large enough effect (not every such curve was filed as active); inconclusive = small, poorly fitted or top-dose-only effect, or another doubt; inactive = no such curve, though single readings can be large or run the other way.
SMILES,HTT ATP protect,HttQ103 aggreg,ALDH1A1 inh,RGS12 GoLoco inh,HPGD block,PNC assembly inh
[O-][n+]1c(CN2CCCCC2)nc2cccc3c2c1-c1ccccc1-3,-2%[10 µM],.,1µM*,-68%[14.2 µM],?,.
CC1(C(=O)O)Cc2ccccc2C(=O)O1 (configuration not stated),-7%,3%[9.22 µM],-5%,1%,-15%,-101*
CCN(CC)S(=O)(=O)c1cccc(C(=O)Nc2ccc3c(c2)OCO3)c1,2%[10 µM],-3%[9.22 µM],?,10%,.,.
CC(C)c1ccc(S(=O)(=O)N2CCN(C(=S)NCc3ccco3)CC2)cc1,-1%[10 µM],-14%,-2%,186%,28µM*,-14
C/C(=N\Nc1ccc(F)cc1F)c1ccc(Br)s1,?,-17%,13µM*,7%,.,.
CC(=O)OCCCNc1cc(Sc2ccc(C)cc2)c2nonc2c1[N+](=O)[O-],17%[10 µM],?,-13%,-20%,-22%,?
Cn1[nH]c(C(F)(F)F)c(C=Nc2ccc(Cl)cc2)c1=O,-29%,1%,3%,15%,.,.
CCOC(=O)N1CCN(C(=O)c2ccc3c(=O)n(CCC4=CCCCC4)c(=O)[nH]c3c2)CC1,-2%,-28%,6.3µM*,-3%,-6%,-16
NC(=O)SCC(=O)Nc1ccc(Cl)c(Cl)c1,-2%,-2%,?,9%,-14%,23
CCOc1ccc(NCc2nnc(SCc3ccc(Cl)cc3)n2-c2ccccc2)cc1,10%[10 µM],?,16µM*,1%,-5%,-27
CSc1cccc(NC(=O)CSc2nc3ccccc3o2)c1,-6%,-5%,?,9%,-23%,-98*
N=c1sccn1CC(=O)Nc1cccc(S(N)(=O)=O)c1,5%[10 µM],2%[9.22 µM],.,6%,.,.
COCC(C)n1c(SCC(=O)NC(=O)Nc2ccc3c(c2)OCCO3)nc2ccccc2c1=O (configuration not stated),14%[10 µM],22%,-3%,5%,-2%,?
Cc1cc(NS(=O)(=O)c2ccc(NC(=S)NC(=O)c3ccc(C(C)(C)C)cc3)cc2)no1,.,20%,13µM*,5%,18µM*,32
CCN(C(=O)COc1cc(=O)n(CC)c2ccccc12)c1cccc(Cl)c1,5%,9%,6.3µM*,5%,-3%,6
CCc1nnc(NC(=O)CSc2nnc3c(C)cc4c(C)ccc(C)c4n23)s1,-44%[10 µM],2%,5%,6%,-9%,-113*
C/C(=N\NC(=O)COc1ccc(C(C)(C)C)cc1)c1ccc(N2CCOCC2)cc1,.,-2%,?,5%,?,51
CCSc1nnc(NC(=O)CSc2nnc(CNC(=O)c3ccccc3F)o2)s1,.,1%,?,-8%,-17%,-124*
COC(=O)c1c(NC(=O)CSc2ncnc3c2cnn3-c2ccccc2Cl)sc2c1CCCC2,20%[1.9 µM],-13%,?,16%,-16%,-18
Cc1cccc(-n2c(=S)[nH]c3nc4c(cc3c2=O)COC(C)(C)C4)c1,20%[10 µM],7%[9.22 µM],0.71µM*,-1%,.,.
Cc1ccc(/C=N/NC(=O)c2cc(C3CC3)nc3ccccc23)o1,-4%[10 µM],-32%,-2%,16%,-20%,-108*
NS(=O)(=O)c1cccc(NC(=O)Nc2ccccc2)c1,-14%[10 µM],-21%[9.22 µM],.,0%,.,.
O=C(O)CN1C(=O)/C(=C/c2ccc(N3CCCCC3)o2)SC1=S,-12%[10 µM],1%[9.22 µM],.,-197%,.,.
O=C(O)CCC(=O)NNC(=O)CCCOc1ccc(Cl)cc1Cl,25%,1%,9%,-6%,-10%,?
Cc1ccccc1NC(=O)c1ccc(S(=O)(=O)N(C)C)cc1,-22%,-25%,9%,-9%,-3%,-6
SMILES,HTT ATP protect,HttQ103 aggreg,ALDH1A1 inh,RGS12 GoLoco inh,HPGD block,PNC assembly inh
CCOc1ccc(-n2c(N)c(C(=O)NCc3cccnc3)sc2=S)cc1,-1%,17%,?,-1%,35µM*,-15
Cc1ccc(C(=O)/C=C\NCc2ccccc2)cc1,.,-8%,?,1%,?,?
CCCNC(=O)OC[C@@H]1O[C@H](CCO/N=C(\C)CCN2CCCc3nc(C)c(C)cc32)C=C[C@@H]1Oc1ccc(OC)cc1,-6%[10 µM],.,0%[13.5 µM],.,.,.
Cc1cccc(Nc2ncnc3c2cnn3Cc2ccccc2)c1,-32%,29%,22µM*,12%,.,.
CCOC(=O)C(CCc1ccccc1)NC(C)C(=O)N1C(C(=O)O)CC2CCCC21 (configuration not stated),.,.,6%,5%,-1%,.
COC(=O)N1CCC2(CCCN(Cc3ccccc3)C2)CC1,14%,.,?,4%,-2%,.
O=C(OCc1nnn(Cc2ccccc2)c1-c1c(COC(=O)c2ccccc2)nnn1Cc1ccccc1)c1ccccc1,14%[10 µM],-28%[9.22 µM],.,2%,.,.
CCCNC(=O)c1cc(-c2ccc(OC)cc2)n(CCCOC)c1C,-14%[10 µM],-12%,?,11%,8.9µM*,?
Cc1cc(NC(=O)CCOc2ccc(F)cc2)no1,-13%[10 µM],18%[9.22 µM],0.71µM*,6%,.,.
Cc1ccc(Oc2ccc(NC(=O)c3ccco3)cc2)cc1,-25%,22µM*,?,-8%,?,12
CCc1ccccc1-n1nnnc1-c1cnccc1C(F)(F)F,-5%[10 µM],-14%[9.22 µM],18µM*,8%,.,.
CN[C@@H](c1ccncc1)[C@@H](NC)c1ccncc1,-9%[10 µM],.,3%[13.5 µM],8%[14.2 µM],-8%,.
CC12CN3CC(C)(CN(C1)C31C(=O)N(Cc3ccccc3)c3ccccc31)C2=O (configuration not stated),10%,14%,7.9µM*,4%,4%,?
COC(=O)c1ccccc1OCC(=O)N1CCN(c2ccc(F)cc2)CC1,-6%,3%,14%,-8%,3%,?
O=c1[nH]cnc(O)c1C(c1ccc2c(c1)OCO2)c1c(O)nc[nH]c1=O,17%[10 µM],-6%,1%,0%,.,.
S=c1[nH]ncn1/N=C/c1ccc(Br)cc1,-17%,-8%,32µM*,9%,22µM*,-2
C/C(=N\Nc1ccc(Cl)c(C(=O)O)c1)c1cccs1,25%[10 µM],12%[9.22 µM],.,-7%,.,.
COC(=O)CSc1nc2ccc(NC(C)=O)cc2s1,2%,30%,11%,-6%,-1%,16
O=C(NNC(=O)c1ccccc1[N+](=O)[O-])c1ccccc1[N+](=O)[O-],-20%,16%,22µM*,2%,.,.

# Source: PubChem
